Data reported in PubChem BioAssay (NCI).
“And” between values parts separate entries of the source, which are not always exact repeats. Equal values may be shown once. This is part of a sample that, as a whole, favours compounds with a hit. Of some 83,000 tested, about 20% had one in any assay.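 Cells were grown in 96-well plates and exposed to the test compound at a single concentration for 48 hours; results are reported as percent growth, with values below 10 considered active.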 Values without a mark were called inactive. The source made the active and inactive calls.

Tested on: MDA-MB-468 breast
Experiment: NCI-60 one-dose screen, 48 h (100 = growth as untreated, 0 = no growth, -100 = all killed)
Settings: 10 µM unless noted

Row | Compound | growth
1 | CCc1cc2c(c3ccc(C(=O)CBr)cc13)CCCC2 | 111%
2 | O=C(Nc1cccc(N=Cc2c(O)ccc3ccccc23)c1)c1ccccc1 | 98.9%
3 | COc1ccc2c(c1)C(=O)/C(=C/c1ccc([N+](=O)[O-])s1)O2 | -22.9% (active)
4 | Clc1ccc(/C=N\N2CCCCCC2)cc1 | 106% and 122%
5 | CN1CCN(c2ccc(Nc3nc(NCCCNS(=O)(=O)c4ccccc4)c4sccc4n3)cc2)CC1 | 30.3%
6 | CC1=CCC2C1CC=C(C)C(CC[C@H]1[C@@](C)(O)CCC3OC(C)(C)[C@H](OC(=O)c4ccccc4)CC[C@@]31C)C2(C)C (stereo not given in full) | 64.8%
7 | COc1cc(Nc2c(C#N)cnn3cc(-c4cnn(CC(C)(C)O)c4)cc23)ccc1Cl | 65.1%
8 | O=C(CNc1nc2ccccc2s1)Nc1ccc(-c2nc3ccccc3s2)cc1 | -17.8% (active)
9 | CCCc1cc(=O)oc2c3c(c4c(c12)OC(C)(C)CC4)OC(C)[C@H](C)[C@@H]3O (stereo not given in full) | 108%
10 | COc1ccc(Oc2nc(Nc3ccc(N4CCOCC4)cc3)ncc2NC(=O)c2cc(OC)cc(OC)c2)cc1 | 86.6%
11 | CCN1C(=O)N(CC)C2C1NN=c1s/c(=C\c3ccc(Br)cc3)c(=O)n12 (stereo not given) | 7.21% (active)
12 | COc1cc(-c2cc(-c3ccc(Nc4nc(Nc5ccccc5)nc(Nc5ccc(Cl)cc5)n4)cc3)nc(N)n2)cc(OC)c1OC | 90.7%
13 | CC1=C(C)C(=O)C(Nc2ccccc2)=C(Cl)C1=O | -76% (active)
14 | Cc1ccc(/C=C/CC(=O)Nc2ccc(C(=O)Nc3ccc(F)cc3N)cc2)cn1 | 53.5%
15 | COc1ccc(-c2[nH]ncc2/C=C/c2cc(C(F)(F)F)[nH]c(=O)n2)cc1 | 96.1%
16 | Cn1cc(C2=C(c3cccc4ccccc34)C(=O)NC2=O)c2cc(Br)ccc21 | 87.2%
17 | COc1cc(/C=N/Nc2ccccc2F)cc(OC)c1OC | 97%
18 | CN(C)CCC=C1c2ccccc2C(C)(C)c2ccccc21 | 56.6%
19 | CNC(=O)c1cc(Oc2ccc(NC(=O)Nc3ccc(Cl)c(OC(C)C)c3)c(F)c2)ccn1 | 11.8%
20 | NC(Cc1ccc(O)c([N+](=O)[O-])c1)C(=O)O (stereo not given) | 101%

Row | Compound | growth
21 | COc1cc(C2C=C(c3ccc(C)cc3)Nc3nc(SC)[nH]c(=O)c32)ccc1Oc1ccnc2cc(Cl)ccc12 (stereo not given) | 75.3%
22 | O=S(=O)(c1ccc(NCSc2nc3ccccc3s2)cc1)c1ccc(NCSc2nc3ccccc3s2)cc1 | 95.8%
23 | CS(=O)c1nccc(-c2c(-c3ccc(F)c(OCc4ccc(F)cc4)c3)nc3sccn23)n1 (stereo not given) | -69.4% (active)
24 | CC(CCCC(=O)O)c1ccoc1 (stereo not given) | 119%
25 | COc1ccc(-c2cn(-c3ccccc3)c(-c3ccccc3)n2)cc1OC | 9.76% (active)
26 | Nc1nc(N)c2cc(S(=O)(=O)c3cccc(C(F)(F)F)c3)ccc2n1 | 38.9%
27 | O=C(c1ccc(Cl)cc1)C(NCCO)c1ccc(Cl)cc1 (stereo not given) | 84.1% and 114%
28 | COc1cc(CNC(=O)C2CSC3(C)c4ccccc4C(=O)N23)cc(OC)c1OC (stereo not given) | 89.6%
29 | COc1ccc(-c2c(-c3ccccc3)noc2N)cc1OC | 85.7%
30 | CC1(C)NCCC[C@]2(C)[C@H]3CC=C4[C@@H]5C[C@](C)(COC(=O)c6ccccc6C(=O)O)CC[C@]5(C)CC[C@@]4(C)[C@]3(C)CC[C@@H]12 | 29.5%
31 | C#CC(F)(F)[C@]1(O)CC[C@H]2[C@@H]3CCC4=CC(=O)CCC4=C3[C@@H](c3ccc(C4CC4)cc3)C[C@@]21C | 33.8%
32 | N#C/C(=C\c1ccc(-c2ccc(Cl)c(Cl)c2)o1)C(=O)Nc1ncc(Cc2ccc(Cl)cc2)s1 | 22.1%
33 | COc1cc(-c2nn(-c3ccc(NC(=O)Nc4ccc(Cl)c(Cl)c4)cc3)cc2-c2ccncc2)ccc1Cl | 30.4%
34 | CN(C)c1ccc(/C=N/Nc2nnc3n2N=C(c2ccc(Cl)cc2)CS3)cc1 | 104%
35 | N#CCCCCCn1c2ccccc2c2c3[nH]c(=O)[nH]c(=O)c3c3c4ccccc4n(CCCCCC#N)c3c21 | 69.7%
36 | Nc1nc2c(c3ncncc13)C(c1cccc(C(F)(F)F)c1)Cc1ncncc1-2 (stereo not given) | -10.4% (active)
37 | N#C/C(=C\c1ccc(F)cc1)n1nc2cccc(F)c2n1 | 21.6%
38 | Cc1ccc(C)c2c1CCC2=O | 63.4%
39 | C=CCOC1=CC(=O)c2ccccc2C1=O | 29.2%
40 | COCCn1cc(-c2csc(-c3c[nH]c4ccc(F)cc34)n2)c2cccnc21 | -6.83% (active)
